The structures appear in SMILES notation. Values joined by “and” are separate entries in the source; they are usually repeats but may differ in a detail not shown here. Identical values can stand only once. Unmarked numbers belong to inactive results. Records with an inconclusive call do not appear. Active and inactive are the calls of the source. Unless noted, calls come from the whole dose curve; as a rule, active = well fitted curve in the direction sought with a large enough effect; inconclusive = small, poorly fitted or top-dose-only effect, or another doubt; inactive = no such curve, though single readings can be large; an effect the other way counts as inactive or inconclusive.

In experiment [1] the test system is HIV-1 nucleocapsid protein NCp7 (binding to TG oligonucleotide). Description: HIV Nucleocapsid (AID 346; call rule not given here;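 note: potency is the fitted concentration of half-maximal effect; potency is for inhibitors that block NC binding and lower polarization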). The conditions noted are these: HIV-1 NC / fluorescein-TGTGTGTG probe, fluorescence polarization. The essentials: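 10 nM TG4xF probe with 100 nM nucleocapsid protein in high-salt Hepes pH 7.5 (250mM NaCl) containing 1uM ZnCl2 and reducing agents. Compound inhibition of binding was read as fluorescein polarization after 1 hr at room temperature.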

A short description of experiment [2]: Cellular Toxicity (caspase-3) HUV-EC-C (AID 656). Particulars: HUV-EC-C cells, caspase-3 activation (apoptosis), vehicle = 0, 100 µM tamoxifen = 100%; series mostly up to 92.2 µM. The essentials:
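Luminescent Caspase-Glo 3/7 readout after 16 h, 37 °C compound exposure of HUV-EC-C endothelial cells, 1000 per well, complete medium. AC50 derived by Hill fitting, with DMSO as baseline and 100 uM tamoxifen as full activation.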

Experiment [3] can be described thus: Cellular Toxicity (caspase-3) MRC-5 (AID 659). The conditions noted are these: MRC-5 cells, luminescence, normalized: DMSO 0%, 10 µM staurosporine 100%; series mostly up to 91.7 µM. The method in brief: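 Concentration-dependent caspase 3/7 activation is measured in human normal lung fibroblasts (MRC-5) following 16-hour treatment. AC50 values come from standard Hill-equation modeling of luminescence normalized to DMSO and 10 uM staurosporine.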

Experiment [4] in a line: Cellular Toxicity (caspase-3) Mesangial (AID 660).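 Note: combined caspase 3 and 7 activity read by Caspase-Glo luminescence; cells exposed to compound for 16 h before the caspase read.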 Particulars: mesangial cells, normalized: DMSO 0%, 100 µM tamoxifen 100%; series mostly up to 91.7 µM. The method in brief: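 Mesangial cells, 1000/well, 5 h settle at 37 °C; compound 16 h, 37 °C; Caspase-Glo 3/7 reagent 20 min RT; luminescence. Norm.: DMSO = 0%, tamoxifen 100 uM = 100%. AC50, Hill fit.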
A short description of experiment [5]: Cellular Toxicity (caspase-3) SK-N-SH (AID 661). Note: potency is the fitted concentration of half-maximal effect. The conditions noted are these: SK-N-SH caspase-3 activation, qHTS; series mostly up to 91.7 µM. The method in brief:
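Human neuroblastoma SK-N-SH, 1500 cells/well, 5 hr pre-incubation, then compound 16 hr, 37 °C. Caspase-Glo 3/7 reagent, 1 hr RT, luminescence. Norm. to DMSO/10 uM staurosporine; Hill-fit AC50.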
For orientation: qHTS replaces the single test concentration by a dilution series.

Experiment [6] in a line: Cellular Toxicity (caspase-3) Hek293 (AID 664).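 Note: cells exposed to compound for 16 h at 37 °C before readout.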 Particulars: HEK293 caspase-3 activation, DMSO = 0%, 100 µM tamoxifen = 100%; at 92.2 µM (top of the series). The method in brief: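 Cells plated, 5 hr at 37 °C; compounds added; 16 hr at 37 °C; Caspase-Glo 3/7 reagent, 20 min RT; luminescence read. Activation expressed relative to DMSO and 100 uM tamoxifen, AC50 by Hill model.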

Experiment [7] is described as follows: Cellular Toxicity (caspase-3) NIH 3T3 (AID 666).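 Note: caspase signal read after 16 h compound exposure; 0% = DMSO basal and 100% = 100 µM tamoxifen stimulation.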 Particulars: NIH 3T3 caspase-3 activation, apoptosis/toxicity; series mostly up to 92.2 µM. The method in brief: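 Luminescence from aminoluciferin released by caspase-3/7 cleavage of a peptide substrate served as read-out. Mouse fibroblast NIH 3T3 cells were exposed to compounds over a concentration range for 16 hours, and AC50 values came from standard Hill modelling.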

Experiment [8] can be described thus: MultiTox-Fluor Cytotoxicity Assay - LYMP1-001 - Dead Cells (AID 946).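 Note: 0% = DMSO and 100% = tetraoctylammonium bromide.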 The conditions noted are these: LYMP1-001 lymphoblastoid cells, dead-cell protease fluorescence; series mostly up to 92.2 µM. The method in brief:
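In this qHTS, 15 uM tetraoctylammonium bromide defined 100% and DMSO defined basal activity. Lymphoblastoid cells (LYMP1-001, 2500 per well) received compound for 16 hr at 37 C before a fluorogenic dead-cell substrate readout at 485/520 nm.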

Experiment [9] can be described thus: Cell Viability - LYMP1-002 - Assay at 16 hr (AID 948).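 Note: 0% = DMSO alone and full effect = 92 µM tetraoctylammonium bromide.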 The conditions noted are these: LYMP1-002 lymphoblastoid cell viability; series mostly up to 92.2 µM. The method in brief: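 ATP luminescence (CellTiter-Glo) was measured after 16 hr compound exposure at 37 C of 2500 lymphoblastoid LYMP1-002 cells per well. Concentration-response curves were fitted with the Hill equation to give AC50.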

Experiment [10] is described as follows: MultiTox-Fluor Cytotoxicity Assay - LYMP1-003 - Live Cells (AID 962).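 Note: cells exposed to compound for 16 hours at 37 °C; 0% = DMSO only and full loss = 92 µM tetraoctylammonium bromide; cytotoxic hits lower the live-cell protease signal.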 The conditions noted are these: LYMP1-003 lymphoblastoid cells, MultiTox-Fluor live-cell protease fluorescence; series mostly up to 92.2 µM. The essentials: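 qHTS, 1536-well; 2500 cells/well LYMP1-003; 5 hr 37 C settle; cpd 16 hr 37 C; MultiTox-Fluor reagent 60 min RT; live-cell protease fluor. 405/510; Hill-fit AC50; tetraoctylammonium bromide pos. ctrl.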

A short description of experiment [11]: Cell Viability - LYMP1-002 - Assay at 40 hr (AID 994).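 Note: 0% = DMSO only and full inhibition = 92 µM tetraoctylammonium bromide; nearly all actives have a fitted effect of over 60% in size.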 Particulars: LYMP1-002 lymphoblastoid cell viability; series mostly up to 92.2 µM. The essentials:
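Luminescent ATP signal served as the viability readout, with decreases taken as toxicity. Cells were treated with compounds across a concentration range for 40 hours at 37 C, and AC50 values came from standard Hill modeling.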

Experiment [12] can be described thus: qHTS Assay for Identification of Small Molecule Inducers of Hypoxia Response (AID 2120; active = well fitted curve in the direction sought with a large enough effect in the signal ratio, with a control signal flat, not every such curve was filed as active; the % refers to the signal ratio; note: 0% is about no effect). The conditions noted are these: hypoxia response reporter cells, beta-lactamase ratio readout; series mostly up to 104 µM. The essentials:
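ME-180 HRE-bla cells plated in Opti-MEM/0.5% dialyzed FBS, rested 4-5 h, then dosed with compound titrations by pin tool. After 17 h at 37 degrees C, CCF4 dye loaded 2.5 h at RT; 460/530 nm ratio gave %Activity and AC50.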

A short description of experiment [13]: qHTS assay for environmental chemicals that activate the Aryl hydrocarbon Receptor (AhR) signaling pathway (AID 651777). For activation: % of control where 0% means no effect. Note: nearly all actives have a fitted effect of over 15% in size. Note: potency is the fitted concentration of half-maximal effect. The conditions noted are these: 1A2-DRE human hepatoma cells, luciferase, 24 h; activation: hits give high values. The method in brief: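 Luminescence (One-Glo, 30 min, room temperature) reports AhR-driven luciferase in stably transfected human hepatoma cells bearing DRE and CYP1A2 promoter. Cells (1,200/well) were treated with compound for 24 hr at 37 C in qHTS format.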

Experiment [14] deals with Peroxisome proliferator-activated receptor alpha (Homo sapiens) (UniProt Q07869). Put plainly: qHTS assay for small molecule agonists of the peroxisome proliferator-activated receptor alpha (PPARalpha) signaling pathway (AID 651778). Note: % of control where 0% means no effect. The conditions noted are these: PathHunter PPARalpha complementation, chemiluminescence, 6 h; hits give high values. The essentials: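 Chemiluminescence from complemented enzyme reported PPARalpha activation in cells after 6 hr of compound treatment at 37 C. The detection reagent was incubated for 60 min at room temperature, and compounds were scored as agonists.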

The nature of experiment [15]: qHTS assay for small molecule agonists of the antioxidant response element (ARE) signaling pathway measured by Nrf2-dependant transcriptional activity - cell viability counter screen (AID 720653; active = well fitted curve in the direction sought with a large enough effect in the repeat runs; an effect the other way counts as inactive or inconclusive; note: % is set by controls: 0 for no effect and ±100 for the full control effect). The conditions noted are these: ARE-bla HepG2 viability, CellTiter-Glo ATP luminescence, 16 h; hits give low values. The method in brief: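 Cytotoxicity counter screen: intracellular ATP quantified by CellTiter-Glo luminescence in the same ARE-bla HepG2 plates, after 16 h compound exposure and a 2 h beta-lactamase substrate step.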

A short description of experiment [16]: qHTS assay for cell viability of the p53RE-bla HCT-116 cell line (AID 743292). Note: nearly all actives have a fitted effect of over 55% in size. Note: potency is the fitted concentration of half-maximal effect. Particulars: p53RE-bla HCT-116 viability, ATP luminescence, 16 h; series mostly up to 95 µM. The method in brief: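 ATP-based luminescent viability (CellTiter-Glo, 30 min RT) after 16 h compound treatment at 37 C of p53RE-bla HCT-116 cells, seeded at 4,000 cells/well and rested 5 h before dosing.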

A short description of experiment [17]: Cell Viability - BJ (AID 421; calls by dose curve;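 note: potency is the fitted concentration of half-maximal effect; cells exposed to compound for 40 hours at 37 °C before readout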). Particulars: BJ fibroblast viability, qHTS. The essentials:
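Quantitative HTS: ATP depletion in BJ cells after 40 hr compound exposure in complete culture medium, detected with CellTiter-Glo; AC50 from standard Hill fits.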

The target of experiment [18] is Cytochrome P450 3A4 (Homo sapiens) (UniProt P08684). Put plainly: qHTS Assay for Inhibitors and Substrates of Cytochrome P450 3A4 (AID 884). Note: % is set by controls: 0 for no effect and ±100 for the full control effect; nearly all actives have a fitted effect of over 50% in size. Particulars: recombinant CYP3A4, Luciferin-PPXE luminescence; series mostly up to 57.1 µM. The method in brief: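 20 nM human CYP3A4 with 25 uM Luciferin-PPXE (at KM) in 200 mM KPO4, preincubated 10 min with compound; NADPH regeneration started a 60 min RT reaction. Luciferin detected by luminescence, normalized to 57 uM ketoconazole as full inhibition.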

Experiment [19] can be described thus: Cell Viability - LYMP2-003 (AID 965).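 Note: cells exposed to compounds for 24 h before reading; nearly all actives have a fitted effect of over 50% in size.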 Note: potency is the fitted concentration of half-maximal effect. Particulars: LYMP2-003 lymphoblastoid cell viability; series mostly up to 92.2 µM. The method in brief: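 CellTiter-Glo luminescence quantified ATP loss after 24 h compound treatment of LYMP2-003 lymphoblastoid cells at 37 C. Titration series were fitted with the standard Hill equation to give AC50.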
Experiment [20] is described as follows: Cell Viability - LYMP2-026 (AID 989). Note: % is set by controls: 0 for no effect and ±100 for the full control effect; nearly all actives have a fitted effect of over 50% in size. Particulars: LYMP2-026 lymphoblastoid cell viability, qHTS; series mostly up to 92.2 µM. The method in brief:
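Luminescent ATP signal (CellTiter-Glo, 30 min room temperature) measures viable lymphoblastoid cells after 24 hr compound treatment at 37 C. Decreased ATP reflects acute toxicity; AC50 values come from Hill-equation modeling.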

Sequence of Peroxisome proliferator-activated receptor alpha (Homo sapiens) (Q07869 whole entry, looked up): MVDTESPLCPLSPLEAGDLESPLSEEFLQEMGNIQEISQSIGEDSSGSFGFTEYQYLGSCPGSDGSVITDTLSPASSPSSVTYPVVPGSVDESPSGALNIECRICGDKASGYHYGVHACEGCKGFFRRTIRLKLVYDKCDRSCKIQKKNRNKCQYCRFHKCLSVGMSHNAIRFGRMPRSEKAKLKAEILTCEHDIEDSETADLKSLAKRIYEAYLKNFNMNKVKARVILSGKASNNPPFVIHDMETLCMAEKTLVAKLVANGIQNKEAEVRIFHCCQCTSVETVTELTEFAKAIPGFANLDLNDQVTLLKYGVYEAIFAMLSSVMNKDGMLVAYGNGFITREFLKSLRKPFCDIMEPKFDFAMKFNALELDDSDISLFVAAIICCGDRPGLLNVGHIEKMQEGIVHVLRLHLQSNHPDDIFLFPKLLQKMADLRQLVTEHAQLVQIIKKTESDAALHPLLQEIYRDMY
Sequence of Cytochrome P450 3A4 (Homo sapiens) (P08684 whole entry, looked up): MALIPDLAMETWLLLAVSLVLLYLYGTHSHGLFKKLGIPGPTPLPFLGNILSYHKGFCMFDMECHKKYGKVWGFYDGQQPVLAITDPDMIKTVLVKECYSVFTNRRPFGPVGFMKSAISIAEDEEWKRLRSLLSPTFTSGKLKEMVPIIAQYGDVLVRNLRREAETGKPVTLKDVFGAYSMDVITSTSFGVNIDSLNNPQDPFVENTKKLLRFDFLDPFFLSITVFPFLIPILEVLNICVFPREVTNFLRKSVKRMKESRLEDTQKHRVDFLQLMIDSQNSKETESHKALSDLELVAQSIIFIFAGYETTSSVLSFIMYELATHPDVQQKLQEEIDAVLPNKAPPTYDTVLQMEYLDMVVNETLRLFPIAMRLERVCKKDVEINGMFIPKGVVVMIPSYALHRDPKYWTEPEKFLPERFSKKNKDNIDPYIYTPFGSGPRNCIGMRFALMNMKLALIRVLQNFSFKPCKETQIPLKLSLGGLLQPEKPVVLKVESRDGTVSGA

In the case of `FC(F)(F)c1ccccc1-c1cc(NCc2ccccc2)ncn1`, the Potency in [1] was > 20 µM.

Consider `Oc1cc(Cl)c(Cl)c(Cl)c1`, for which the molecule was classed as inactive in [2], in experiment [3], in [4], in [8], in experiment [9] and in [10]. Besides, the Potency result in experiment [5], in experiment [7], in [11], in experiment [12] and in experiment [16] was “inactive” each time. Also, the caspase-3 activation in [6] was 11.5%. Besides, in [13], the activation was 1.76%. For the same molecule, the max response in experiment [14] is -3.78%; in experiment [15] it was -10.7%.

For `N#Cc1ccc(CN2CC[C@@]3(CCCN(C(=O)c4ccncc4)C3)C2)cc1`, in experiment [1], the Potency is > 20 µM.

Take `C=CC(=O)OCCO`: the results for the Potency in [17] and in experiment [19] were > 92 µM and 50.1 µM (active), respectively. The outcome in experiment [2], in [3], in [4], in experiment [8], in [9] and in experiment [10] was inactive. Further, the Potency entry in experiment [5], in experiment [7], in [18], in experiment [20], in experiment [11] and in experiment [12] was “inactive” throughout. In experiment [16], the Potency result was “inactive”. Moreover, the caspase-3 activation in [6] was 2.01%. The max response was 5.17% in experiment [14] and -2.67% in experiment [15].

Take `CN(C)c1ccc(N=Nc2ccccc2)cc1`: the Potency in experiment [17] was > 92 µM; in [13], 44.7 µM (active). Further, the call in experiment [2], in experiment [3], in experiment [4], in [8], in experiment [9] and in experiment [10] was inactive. Also, the Potency result in [5], in experiment [18], in experiment [19], in experiment [20], in experiment [11] and in experiment [12] was “inactive” each time. Further, the Potency result in [16] was “inactive”. Further, the caspase-3 activation in experiment [6] is -8.79%. In addition, the max response in experiment [14] is -12.4%; in experiment [15], -5.92%.

Regarding `BrCC(Br)(Br)Br`, the figures for the Potency in [17] and in experiment [5] were > 92 µM and 25.1 µM (active), respectively. The result in experiment [2], in experiment [3], in experiment [8], in experiment [9] and in experiment [10] was inactive. Further, the caspase-3 activation in [6] was 7.98%. In addition, the Potency entry in experiment [7], in [18], in experiment [19], in experiment [11], in experiment [12] and in experiment [16] was “inactive” each time. For the same molecule, the activation in experiment [13] is 1.69%. Also, the max response in experiment [14] was -5.78%.

On to `COc1ccccc1-c1cncnc1NCc1cccc(C)c1`, for which the Potency in experiment [1] is > 20 µM.

For `COCCn1c(=O)c(-c2cc(F)cc(F)c2)nc2cnc(Oc3ccccc3)nc21`, the Potency in experiment [1] was > 20 µM.

In the case of `Clc1ccc(C(c2ccccc2Cl)C(Cl)(Cl)Cl)cc1` (stereo not given), the Potency was > 92 µM in [17] and 50.1 µM (active) in [16]. In addition, the call in [2], in [3], in [4], in experiment [8], in [9] and in experiment [10] was inactive. Also, the Potency result in experiment [5], in [7], in experiment [18], in experiment [19], in experiment [20] and in experiment [11] was “inactive” in each case. For the same molecule, the Potency entry in experiment [12] was “inactive”. Further, in [13], the activation is -0.21% and -0.331%. Further, the max response in [14] is 3.12%; in experiment [15], -11.9% and 2.81%.

As for `COc1ncc2nc(-c3ccc(F)cc3)c(=O)n(C)c2n1`, in [1], the Potency was > 20 µM.

Regarding `Cc1nc2cnc(N3CCN(C)CC3)nc2n(C[C@H]2CCCO2)c1=O`, in experiment [1], the Potency was > 20 µM.

As for `c1cncc(CNc2nc(-c3cccnc3)nc3ccccc23)c1`, the Potency in experiment [1] was > 20 µM.

As to `CCNc1ncc2nc(-c3ccccc3)c(=O)n(CCOC)c2n1`, the Potency in experiment [1] is > 20 µM.

Take `COc1ccc(Oc2ncc3nc(CCc4ccccc4)c(=O)n(C[C@H]4CCCO4)c3n2)cc1`: the Potency in [1] is > 20 µM.

Regarding `O=[N+]([O-])c1cccc(CCl)c1`, the call in [2], in experiment [3], in experiment [4], in experiment [8], in [9] and in experiment [10] was inactive. In addition, the Potency entry in experiment [5], in [18], in [19], in [20], in experiment [11] and in experiment [12] was “inactive” in each case. In addition, the Potency entry in experiment [16] was “inactive”. Also, in experiment [6], the caspase-3 activation is -1.48%. Moreover, the max response in experiment [14] is 0.189%; in experiment [15], -3.2%.

Source of the values: PubChem BioAssay (NCATS).
